# Reference: PubChem BioAssay (NCI)
# The panel holds about 79,000 compounds, 15% with a hit somewhere; the sample as a whole holds those more often. Values without a mark were called inactive. Activity calls are given as the source filed them. No stated cut-off is given here; in the data, active means growth inhibition above about 70%; inactive means the rest.
# Key:
# [1] = NCI Yeast Anticancer Drug Screen. Data for the rad50 strain (AID 155);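 further: 0% = growth of vehicle-only cultures of the same strain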; details: S. cerevisiae rad50 strain growth inhibition, hits give high values
# Method in brief: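 Relative growth inhibition (compound vs vehicle) was measured in yeast with a defined repair-gene alteration.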
# [2] = NCI Yeast Anticancer Drug Screen. Data for the mec2-1 strain (AID 157); details: S. cerevisiae mec2-1 strain, hits give high values
# Method in brief: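 Yeast mec2-1 mutant treated with compound. Readout: growth inhibition vs vehicle controls.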
# [3] = NCI Yeast Anticancer Drug Screen. Data for the sgs1 mgt1 strain (AID 161);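 further: 0% = growth of cultures given vehicle only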; details: S. cerevisiae sgs1 mgt1 strain, hits give high values
# Method in brief: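 Read-out: growth inhibition vs vehicle controls. Cells: mutant yeast strain deficient in DNA damage repair.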
# [4] = NCI Yeast Anticancer Drug Screen. Data for the cln2 rad14 strain (AID 165);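 further: 0% = growth equal to vehicle treated cultures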; details: S. cerevisiae cln2 rad14 strain, hits give high values
# Method in brief: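 cln2 rad14 yeast strain; compound exposure; growth inhibition read vs vehicle controls.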
# [5] = NCI Yeast Anticancer Drug Screen. Data for the bub3 strain (AID 167); details: S. cerevisiae bub3 mutant strain, hits give high values
# Method in brief: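 Screening used yeast with an engineered genetic alteration affecting cell cycle control. Compound-exposed cultures were compared with vehicle cultures, and reduced growth was taken as inhibition.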
# [6] = NCI Yeast Anticancer Drug Screen. Data for the mlh1 rad18 strain (AID 175); details: S. cerevisiae mlh1 rad18 strain growth inhibition, hits give high values
# Method in brief: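 Yeast w/ defined DNA-repair lesions; compound exposure; growth vs vehicle controls → % inhibition.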
# [7] = at 5.0 µM (retest, dose inferred, filed as 0.5)
# [8] = at 50.0 µM (retest, dose inferred, filed as 5.0)
Compound,"growth inhibition [1, 7]","growth inhibition [1, 8]",growth inhibition ([1]; at 50.0 µM),"growth inhibition [2, 7] [%]","growth inhibition [2, 8]",growth inhibition ([2]; at 50.0 µM),"growth inhibition [3, 7]","growth inhibition [3, 8]",growth inhibition ([3]; at 50.0 µM),"growth inhibition [4, 7] [%]","growth inhibition [4, 8]",growth inhibition ([4]; at 50.0 µM),"growth inhibition [5, 7]","growth inhibition [5, 8]",growth inhibition ([5]; at 50.0 µM),"growth inhibition [6, 7]","growth inhibition [6, 8]",growth inhibition ([6]; at 50.0 µM)
OC(c1ccccc1)(C(F)(F)F)C(O)(c1ccccc1)C(F)(F)F (configuration not stated),77% (active),99% (active),94.4% (active),57,99% (active),89.2% (active),87% (active),99% (active),89.7% (active),57,99% (active),90.5% (active),76% (active),99% (active),81.6% (active),85% (active),99% (active),95.5% (active)
COc1ccc(CN2CCCN(Cc3ccc(OC)cc3OC)C2c2cccc([N+](=O)[O-])c2O)c(OC)c1,16%,61%,70.8% (active),11,29%,29.8%,8%,20%,77.5% (active),5,27%,54.1%,-5%,31%,7.65%,16%,70% (active),51.4%
S=C(C#Cc1ccccc1)Nc1ccccc1,-73%,87% (active),99.3% (active),-36,97% (active),99.4% (active),-30%,96% (active),96.7% (active),-37,94% (active),99% (active),-47%,96% (active),99% (active),-93%,94% (active),99% (active)
CN(CCC1CCCCC1)CCC1CCCCC1,21%,89% (active),97.9% (active),9,72% (active),80.3% (active),35%,97% (active),97.2% (active),14,73% (active),77.6% (active),30%,97% (active),96.5% (active),11%,89% (active),93.6% (active)
O=S(=O)(Sc1ccccc1)c1ccccc1,13%,98% (active),79% (active),11,99% (active),99.1% (active),16%,99% (active),99.3% (active),5,99% (active),97% (active),16%,99% (active),97.3% (active),20%,99% (active),99% (active)
CCc1nc(N)nc(N)c1-c1ccc(N2CCCCC2)c([N+](=O)[O-])c1,3%,8%,31.3%,6,4%,56.8%,1%,3%,13.3%,-6,6%,72.2% (active),-1%,-2%,91.7% (active),-1%,0%,51%
N=Cc1cc([N+](=O)[O-])ccc1O,-5%,94% (active),96.8% (active),-1,98% (active),93% (active),-2%,93% (active),98.5% (active),16,95% (active),94.5% (active),-20%,96% (active),71.3% (active),12%,98% (active),98.2% (active)
CN(C)C=C1C(Cl)=C(C=O)CC(C=O)=C1Cl,2%,24%,12.3%,3,26%,23.1%,3%,36%,63.7%,-2,3%,40.3%,-2%,9%,18.5%,0%,-12%,89.5% (active)
CCCCCCCC/C=C\CCCCCCCC(=O)OCCCCC,-7%,2%,15.6%,-5,0%,13.8%,-2%,18%,17.2%,-8,-10%,60.8%,-6%,-8%,40.5%,15%,11%,33.6%
